Laboratory results as given in PubChem BioAssay AID588683 (Broad Institute, 2011).
Results with a measured potency or affinity are listed apart. Active and inactive are the calls of the source. No rule for the calls is given here.

Target: Kelch-like ECH-associated protein 1 (Homo sapiens) + Nuclear factor erythroid 2-related factor 2 (Homo sapiens) (UniProt Q14145+Q16236)
Assay: Keap1-Nrf2 protein-protein interaction inhibitors, dose response, biochemical, fluorescence polarization, cherry-picked samples (AID 588683);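 also: Kelch domain of Keap1 binding a fluorescein-labelled 9mer Nrf2 peptide; more negative means stronger inhibition of peptide binding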
Details: Keap1/Nrf2 peptide fluorescence polarization, plate reader; series mostly up to 26 µM

Sequence of Kelch-like ECH-associated protein 1 (Homo sapiens) + Nuclear factor erythroid 2-related factor 2 (Homo sapiens) (Q14145 whole entry, looked up, the tested form may be a part): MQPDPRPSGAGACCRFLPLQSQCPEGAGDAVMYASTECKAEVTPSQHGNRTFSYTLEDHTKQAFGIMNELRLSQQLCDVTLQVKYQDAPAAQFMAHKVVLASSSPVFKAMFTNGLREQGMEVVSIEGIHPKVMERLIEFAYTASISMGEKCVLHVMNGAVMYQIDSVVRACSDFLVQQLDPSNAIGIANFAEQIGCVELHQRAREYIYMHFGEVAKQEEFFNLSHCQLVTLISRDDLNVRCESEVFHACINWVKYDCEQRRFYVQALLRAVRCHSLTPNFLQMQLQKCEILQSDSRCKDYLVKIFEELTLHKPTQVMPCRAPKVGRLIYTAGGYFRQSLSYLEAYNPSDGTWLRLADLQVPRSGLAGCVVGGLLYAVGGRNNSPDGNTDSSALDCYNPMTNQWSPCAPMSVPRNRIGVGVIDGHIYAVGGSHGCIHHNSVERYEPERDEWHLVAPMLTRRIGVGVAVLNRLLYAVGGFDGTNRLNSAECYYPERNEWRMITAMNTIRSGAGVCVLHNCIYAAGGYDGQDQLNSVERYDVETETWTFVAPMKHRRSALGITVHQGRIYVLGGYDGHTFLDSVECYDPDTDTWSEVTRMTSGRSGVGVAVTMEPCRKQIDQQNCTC
Sequence of Kelch-like ECH-associated protein 1 (Homo sapiens) + Nuclear factor erythroid 2-related factor 2 (Homo sapiens) (Q16236 whole entry, looked up, the tested form may be a part): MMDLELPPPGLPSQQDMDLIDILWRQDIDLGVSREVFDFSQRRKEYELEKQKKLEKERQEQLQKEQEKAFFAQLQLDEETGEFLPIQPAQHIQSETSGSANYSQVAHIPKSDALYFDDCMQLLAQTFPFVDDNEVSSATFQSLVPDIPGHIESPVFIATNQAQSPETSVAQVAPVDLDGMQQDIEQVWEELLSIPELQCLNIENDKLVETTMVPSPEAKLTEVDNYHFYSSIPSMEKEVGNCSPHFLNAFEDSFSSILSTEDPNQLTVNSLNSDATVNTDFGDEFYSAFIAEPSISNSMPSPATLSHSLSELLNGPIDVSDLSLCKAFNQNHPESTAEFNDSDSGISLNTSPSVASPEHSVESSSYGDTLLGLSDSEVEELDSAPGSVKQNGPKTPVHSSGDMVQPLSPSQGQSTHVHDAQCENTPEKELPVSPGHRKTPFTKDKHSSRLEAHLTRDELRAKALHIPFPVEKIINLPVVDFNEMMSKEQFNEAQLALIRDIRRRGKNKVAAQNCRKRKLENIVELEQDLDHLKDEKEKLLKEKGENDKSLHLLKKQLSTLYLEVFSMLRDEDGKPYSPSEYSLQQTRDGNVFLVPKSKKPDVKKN

Compound | outcome
COc1ccc(-n2c(CNCCc3ccc(C)cc3)nc3ccccc3c2=O)cc1 | inactive
CN1CC=C2C(C#N)=C(N)C(C#N)(C#N)C(c3ccncc3)C2C1 (stereo unspecified) | inactive
CCn1cc(C=C2C(=O)NC(=O)NC2=O)c2ccccc21 | inactive
CC1(O)CCN2C(=O)CCc3cccc1c32 (stereo unspecified) | inactive
COCCNC(=O)Cn1cc(/C=C2\C(=O)NC(=O)N(c3cccc(C)c3C)C2=O)c2ccccc21 | inactive
Cc1cc(C=C2C(=O)NC(=O)NC2=O)c(C)n1-c1cccnc1 | inactive
CCCCc1ccc(C(=O)O)nc1 | inactive
CCOC(=O)c1c(/N=C/c2c(O)n(-c3cccc(C)c3)c(=O)[nH]c2=O)sc2c1CCCC2 | inactive
CN1/C(=C\C=C2C(=O)NC(=O)NC2=O)C(C)(C)c2ccccc21 | inactive
Cn1cc(/C=C2\C(=O)NC(=O)N(c3ccccc3)C2=O)c2ccccc21 | inactive
O=C(O)c1cccc2c1NC(C(=O)O)C1CC(Sc3ccccc3[N+](=O)[O-])C(Cl)C21 (stereo unspecified) | inactive
